The list is not random: actives were taken first. Their share in the collection is about 13%.
miR-21 act – qHTS Assay for Modulators of miRNAs and/orActivators of miR-21. AID 2288, 2010. HeLa miR-21 FLuc reporter, luciferase, 48 h. Potency, µM (highest dose often 38.3 µM), inactives show at the top dose activity change, positive = activation, usual class: activators. 340,000 tested, under 10 active;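 further: % of control where 0% means no effect; miR-21 action dims this reporter so a rising signal means less miR-21 action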
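HeLa cells stably expressing CMV-driven firefly luciferase with a downstream miR-21 binding sequence, endogenously expressing miR-21, were treated with titrations (up to about 40uM final) for 48 hours at 37 degree Celsius. Luciferase luminescence was read after lysis.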
ALDH1A1 inh – qHTS Assay for Inhibitors of Aldehyde Dehydrogenase 1 (ALDH1A1); Aldehyde dehydrogenase 1A1 (Homo sapiens), P00352; Purified ALDH1A1, NADH fluorescence, propionaldehyde substrate; Potency, µM (series often up to 75.3 µM), for the others: at the top dose activity, negative = inhibition, usual class: inhibitors; hit rate 7.3% among 220,000; AID 1030, 2008; active means well fitted inhibition curve with a large enough effect, not every such curve was filed as active; inconclusive means small, poorly fitted or top-dose-only effect, or another doubt; inactive means no such curve, though single readings can be large or run the other way;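 further: potency means the concentration at half of the fitted maximal effect; plate controls were no enzyme wells and a reference inhibitor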
G9a inh – qHTS Assay for Inhibitors of Histone Lysine Methyltransferase G9a. Histone-lysine N-methyltransferase EHMT2 (Homo sapiens), Q96KQ7. G9a H3K9 monomethylation, AlphaScreen, 2 h. Potency, µM (highest dose often 102 µM), without a hit: at the highest dose activity, negative = inhibition, actives largely listed as inhibitors. hit rate 8.8% among 350,000. AID 504332, 2011; further: potency means the concentration at half of the fitted maximal effect; on the % scale 0 is the no-effect control and ±100 the full control effect; nearly all actives have a fitted effect of over 75% in size
Target sequence (Q96KQ7 913-1193 limits assumed): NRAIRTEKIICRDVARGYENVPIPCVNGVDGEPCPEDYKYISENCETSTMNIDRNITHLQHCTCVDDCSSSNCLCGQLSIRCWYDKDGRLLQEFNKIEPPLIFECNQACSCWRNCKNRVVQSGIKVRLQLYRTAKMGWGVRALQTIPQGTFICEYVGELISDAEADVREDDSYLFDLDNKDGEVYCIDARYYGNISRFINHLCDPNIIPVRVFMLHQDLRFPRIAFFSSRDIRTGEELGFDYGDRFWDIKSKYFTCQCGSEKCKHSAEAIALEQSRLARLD
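Compounds were preincubated with 20 nM G9a for 15 min, after which biotinylated H3K9 peptide (500 nM) and SAM (20 uM) started a 2 h room-temperature reaction. Monomethylated product was quantified by antibody-based AlphaScreen chemiluminescence.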
KDM4E inh – qHTS Assay for Inhibitors of Human Jumonji Domain Containing 2E (JMJD2E); Lysine-specific demethylase 4E (Homo sapiens), B2RXH2; JMJD2E catalytic domain, FDH-coupled NADH fluorescence (FDH is formaldehyde dehydrogenase); Potency, µM (highest dose often 57.1 µM), for inactives: at the highest dose activity change, negative = inhibition, actives largely listed as inhibitors; hit rate 1.6% among 230,000; active means well fitted inhibition curve with a large enough effect, not every such curve was filed as active; inconclusive means small, poorly fitted or top-dose-only effect, or another doubt; inactive means no such curve, though single readings can be large or run the other way;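 further: potency means the concentration at half of the fitted maximal effect; 0% = wells with enzyme and -100% = buffer wells without enzyme; nearly all actives have a fitted effect of over 50% in size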
Target sequence (B2RXH2 1-337 limits assumed): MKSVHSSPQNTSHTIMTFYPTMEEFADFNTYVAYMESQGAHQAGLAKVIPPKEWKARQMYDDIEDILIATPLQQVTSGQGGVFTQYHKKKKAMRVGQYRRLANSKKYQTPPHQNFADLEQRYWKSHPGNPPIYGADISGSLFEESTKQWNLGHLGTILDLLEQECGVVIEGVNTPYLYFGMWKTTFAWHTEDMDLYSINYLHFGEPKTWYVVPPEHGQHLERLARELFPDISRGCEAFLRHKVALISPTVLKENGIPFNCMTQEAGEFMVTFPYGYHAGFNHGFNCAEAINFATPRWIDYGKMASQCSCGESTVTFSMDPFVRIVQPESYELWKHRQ
Sfp inh – qHTS Assay for Inhibitors of Bacillus subtilis Sfp phosphopantetheinyl transferase (PPTase); Potency, µM, without a hit: largest response in the series, negative = inhibition, hits mostly inhibitors; Biochemical Sfp PPTase activity, qHTS; 4'-phosphopantetheinyl transferase ffp (Bacillus subtilis), Q9F4F7; hit rate 3.5% among 310,000; AID 1490, 2009;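 further: the enzyme is Sfp with the accession as filed and its product quenches rhodamine fluorescence; potency means the concentration at half of the fitted maximal effect; 0% = enzyme reaction without inhibitor and -100% = no enzyme wells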
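After 15 min at room temperature with compound, 15 nM Sfp received 5 uM rhodamine-CoA plus 12.5 uM BHQ-2-ybbR (50 mM Hepes pH 7.6, 10 mM MgCl2). Rate came from the fluorescence difference over 30 min, ex 525/em 598 nm.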
LMNA splice mod – qHTS Assay for Modulators of Lamin A Splicing. HeLa LMNA splicing GFP/RFP minigene ratio, 48 h. Potency, µM (top dose mostly 46.1 µM), inactives show at the top dose ratio change, negative = inhibition, most hits filed as inhibitors. hit rate 0.01% among 200,000. AID 1487, 2009; active means well fitted inhibition curve with a large enough effect in the signal ratio, with a control signal flat, not every such curve was filed as active; inconclusive means small, poorly fitted or top-dose-only effect, or effect the other way, or a change in a side signal; the % refers to the signal ratio; further: potency means the concentration at half of the fitted maximal effect; on the % scale 0 is the no-effect control and ±100 the full control effect
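S3 HeLa cells stably expressing lamin A-EGFP splicing minigene plus DsRed2, 600 cells/well, 48 h compound exposure at 37C. Laser-scanning cytometry; analysed as GFP (500-530 nm)/RFP (575-640 nm) total intensity ratio; 0.5% DMSO vehicle.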
* marks the source's active call; other numbers are inactive results; ! = a repeat was not active; [ ] = remark or other dose. Unless noted, the call rests on the fitted dose curve; in most records, active means well fitted curve in the direction sought with a large enough effect; inconclusive means small, poorly fitted or top-dose-only effect, or another doubt; inactive means no such curve, though single readings can be large; an effect the other way counts as inactive or inconclusive.

For COc1ccc(C)cc1NC(=O)CSc1ccc(-c2ccco2)nn1 the results were miR-21 act -4.3%, G9a inh 39.8µM* and Sfp inh 17.8µM*.
Screening CN(C)CCOC(=O)C12CC3CC(C1)CC(C(=O)OCCN(C)C)(C3)C2 returned miR-21 act -4.4%, G9a inh 56.2µM*, KDM4E inh 2.8% and Sfp inh 20.8%.
Screening Cc1nc(NC(=O)COC(=O)C(NC(=O)c2ccco2)C(C)C)c(Cl)cc1Cl (stereo not drawn) returned miR-21 act 0.4%, ALDH1A1 inh 25.1µM*, G9a inh inconclusive, KDM4E inh -10.2%, Sfp inh -6.0% and LMNA splice mod 11.7%.
Screening Cc1ccc(C(=O)O)cc1NC(=O)Nc1cccc2ccccc12 returned miR-21 act 0.0% and Sfp inh -2.1%.
For Fc1ccc(-n2c(-c3ccco3)n[nH]c2=S)cc1 the results were miR-21 act 0.8%, G9a inh inconclusive and Sfp inh 79.4µM*.
Screening CCN(C(=O)CSc1nc2cc(S(=O)(=O)N(CC)CC)ccc2o1)C1CCS(=O)(=O)C1 (stereo not drawn) returned miR-21 act 0.0% and Sfp inh 17.8µM*.
For COc1ccccc1N1CCN(/N=C\c2sccc2C)CC1 the results were miR-21 act -37.6%, ALDH1A1 inh 8.2%, G9a inh 15.8µM*, KDM4E inh 5.1% and Sfp inh 12.4%.
Screening CC(C)c1ccc(NC2CCCN(C(=O)c3ccsc3)C2)cc1 (stereo not drawn) returned miR-21 act -6.4%, G9a inh -11.4% and Sfp inh 7.3%.
S=C1SCN(Cc2cccnc2)CN1Cc1cccnc1 was read as miR-21 act inconclusive, ALDH1A1 inh 14.1µM*, G9a inh inconclusive, KDM4E inh 18.1% and Sfp inh 14.1µM*.
CNC(=S)N(CCc1c(C)[nH]c2ccc(C)cc12)Cc1ccco1 was read as miR-21 act 4.8%, ALDH1A1 inh 1.1%, G9a inh 44.7µM*, KDM4E inh 3.9%, Sfp inh -4.9% and LMNA splice mod -4.5%.
O=C(c1ccco1)c1coc2c1cc(O)c1ccccc12 was read as miR-21 act -49.0%, ALDH1A1 inh inconclusive, G9a inh 39.8µM*, KDM4E inh -3.8%, Sfp inh -7.8% and LMNA splice mod inconclusive.
Screening COc1ccc(-n2c(O)c(/C=N/NS(=O)(=O)c3cc(C)ccc3C)c3ccccc3c2=O)cc1OC returned miR-21 act -10.6%, ALDH1A1 inh inconclusive, G9a inh inconclusive, KDM4E inh inconclusive, Sfp inh -18.0% and LMNA splice mod inconclusive.
O=c1[nH]nc(Cc2ccccc2)c2ccccc12 was read as miR-21 act -18.5%, ALDH1A1 inh 1.8%, G9a inh -4.0%[59 µM], KDM4E inh 1.9%, Sfp inh 9.0% and LMNA splice mod -10.4%.
Screening CC1CCc2nc3ccc(S(=O)(=O)N4CCC(C(=O)O)CC4)cc3c(C(=O)O)c2C1 (stereo not drawn) returned miR-21 act 1.3%, G9a inh 31.6µM* and Sfp inh 8.0%.
For CN(C)c1ncnc2ccc(-c3cccc(NS(C)(=O)=O)c3)cc12 the results were ALDH1A1 inh 27.0%, G9a inh 15.2%[0.501 µM], Sfp inh 30.0% and LMNA splice mod inconclusive.
Screening CSc1sc(C)cc1C1C(C#N)=C(N)N(c2cccnc2)C2=C1C(=O)CC(C)(C)C2 (stereo not drawn) returned miR-21 act -5.1%, ALDH1A1 inh 7.2%, G9a inh inconclusive, KDM4E inh -18.5%, Sfp inh 21.8% and LMNA splice mod 6.6%.
Cc1ccc(CN2C(=O)CCC2C(=O)NCCN(CC(C)C)CC(C)C)cc1 (stereo not drawn) was read as miR-21 act -17.6%, ALDH1A1 inh 22.4µM*, G9a inh inconclusive, KDM4E inh inconclusive, Sfp inh 4.3% and LMNA splice mod -7.4%.
Screening C/C(=N\NC(=O)c1ccccc1C)c1cccnc1 returned miR-21 act -17.0%, G9a inh 24.2% and Sfp inh 6.8%.
COCCN1Cc2cccc(C(=O)Nc3ccc(C)cc3C)c2C1=O was read as miR-21 act -14.6% and G9a inh 8.8%[59 µM].
For Cn1c(=O)c2c(nc(CN3CCN(Cc4ccccc4)CC3)n2Cc2ccc(Cl)cc2)n(C)c1=O the results were miR-21 act inconclusive, ALDH1A1 inh inconclusive, G9a inh 44.7µM*, KDM4E inh -0.8%, Sfp inh 10.9% and LMNA splice mod -3.3%.
CCOC(=O)Cn1c(=O)oc2cc(S(=O)(=O)N3CCC(C(=O)OCC)CC3)ccc21 was read as miR-21 act -1.1% and G9a inh -3.5%[59 µM].
Screening N#C/C(=N\Nc1ccc(S(=O)(=O)N2CCOCC2)cc1)C(N)=S returned miR-21 act 13.2%, ALDH1A1 inh 3.16µM*, G9a inh 0.562µM*, KDM4E inh 3.6%, Sfp inh 44.7µM* and LMNA splice mod inconclusive.
Screening Cc1cc(OC(=O)C(C)(C)C)c([N+](=O)[O-])c(=O)[nH]1 returned miR-21 act -1.9%, ALDH1A1 inh 6.5%, G9a inh 1.41µM*, KDM4E inh -5.7% and Sfp inh 16.5%.
Screening COc1ccc(-n2ncc3c2CC(C)(C)CC3NC(=O)c2cn[nH]c2)cc1 (stereo not drawn) returned miR-21 act -11.6%, G9a inh -7.2% and Sfp inh 22.4%.
C[C@H](CO)NC(=O)[C@H]1C[C@@H]1[C@H](NP(=O)(c1ccccc1)c1ccccc1)c1ccccc1 was read as ALDH1A1 inh 2.2%, KDM4E inh -26.7% and Sfp inh -3.5%.
For CCOC(=O)c1cnc(-n2nc(C)cc2C)nc1N1CCOCC1 the results were miR-21 act -2.8%, ALDH1A1 inh 0.7%, G9a inh 79.4µM*, KDM4E inh -11.3%, Sfp inh -21.5% and LMNA splice mod -0.6%.

Screening results deposited in PubChem by National Center for Advancing Translational Sciences (NCATS).
